The list is not random: actives were taken first. Their share in the collection is about 7.8%.
HCV inh – HCV inhibition. Potency, µM (highest dose often 41.8 µM), actives largely listed as inhibitors. AID 651820. 3.4% of 340,000 active. Huh7.5.1 HCVcc-Cre infection, luciferase reporter, 44 h; active = well fitted inhibition curve with a large enough effect; inconclusive = small, poorly fitted or top-dose-only effect, or another doubt; inactive = no such curve, though single readings can be large or run the other way
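After 44 h co-culture of compound, cells and HCVcc-Cre (~0.5 moi), substrate is added for 15 min at room temperature and luciferase measured over 15 sec. Cells were seeded at 1,000/well and pre-cultured 4 h.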
LASV entry inh – Lassa virus entry inhibition | AID 540256 | Lassa virus pseudotype entry inhibition, cell reporter | 1.2% of 300,000 active | Potency, µM (top dose mostly 37.9 µM), usual class: inhibitors; calls by dose curve; tested in HEK293 cells; also: nearly all actives have a fitted effect of over 50% in size
HCMV inh – blocks human cytomegalovirus replication. HFF cells, HCMV-luciferase reporter, 72 h; hits give low values. activity change, negative = inhibition, % at 57.5 µM. 4.5% of 410,000 active; in the data active = activity change below about -60%; inconclusive = no clear call, values can overlap the other calls; inactive = above about -39%
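Inhibition of viral replication was scored as loss of reporter luminescence in HFFs infected with HCMV-luciferase (MOI 1 PFU/cell) for 72 h; compounds tested at 2 doses, normalized to buffer and Salinomycin controls.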
Marburg entry inh – inhibitors of Marburg virus binding or cell entry; Marburg virus pseudotyped entry inhibition, cell reporter; Potency, µM (highest dose often 37.8 µM), usual class: inhibitors; 1.8% of 300,000 active; AID 540276; calls by dose curve; tested in HEK293 cells
VACV Venus inh – vaccinia inhibition (Venus reporter) | Vaccinia virus Venus reporter expression, fluorescence | AID 720580 | 0.46% of 330,000 active | Potency, µM (titrated, usually from 36.5 µM), hits mostly inhibitors; calls by dose curve; tested in A549 cells; also: nearly all actives have a fitted effect of over 30% in size
VACV mCherry inh – vaccinia inhibition (mCherry reporter); 0.63% of 310,000 active; AID 720579; Vaccinia virus mCherry reporter infection, fluorescence; Potency, µM (titrated, usually from 36.5 µM), most hits filed as inhibitors; calls by dose curve; tested in A549 cells; also: nearly all actives have a fitted effect of over 35% in size
Numbers stand for hits; i = inactive; ? = inconclusive; nt = not tested or not shown; [ ] = remark or other dose.

SMILES	HCV inh	LASV entry inh	HCMV inh	Marburg entry inh	VACV Venus inh	VACV mCherry inh
CNC(=O)CSc1ncnc2c1cnn2-c1ccccc1	i	i	i	i	i	i
CCOC(=O)c1c(NC(=O)C(C)Sc2cn(CCNC(=O)c3ccc(OC)cc3)c3ccccc23)sc2c1CCC2 (configuration not stated)	nt	i	i	?	i	i
C(=N\Nc1nc2ccccc2[nH]1)/C1CCCCC1	i	?	-86.9	i	i	i
Cc1ccc(Nc2nc(-c3cccnc3)cs2)cc1C	?	nt	i	nt	nt	nt
CC(C)(C)S(=O)(=O)/C(C#N)=N/Nc1ccc(Cl)cc1	?	?	-82.4	i	?	i
CCn1c(CNC(=O)C23CC4CC(CC(C4)C2)C3)nnc1SCC(=O)Nc1ccc(F)cc1	nt	i	i	i	i	i
CCSc1nc2ccccc2n1C(=O)/C=C/c1ccc(OC)c(OC)c1	?	6.3µM	-100	?	?	28µM
CN(Cc1ccccc1)C(=O)c1ccc(Nc2nc(C(N)Cc3ccc(C(F)(F)F)cc3)cs2)nc1 (configuration not stated)	nt	nt	-98	nt	?	i
CCN(CC)S(=O)(=O)c1ccc(-c2nnc(SCc3nnc(-c4ccc(C)cc4)o3)n2CC)cc1	i	i	?	i	nt	nt
Cc1cc2c(cc1C)NC(c1nc3ccccc3[nH]1)C1=C(CC(C)(C)CC1=O)N2 (configuration not stated)	i	i	-105	i	i	i
CCCOc1ccc(C(=O)Nc2ccc(NC(=O)c3ccccc3)c(Br)c2)cc1	nt	i	i	nt	i[7.34 µM]	i[7.34 µM]
Cc1cccc(C(=O)Nc2ccc(S(=O)(=O)N3CCC(c4nc5ccccc5s4)CC3)cc2)c1	nt	i	i	i	i	i
O=S(=O)(c1ccc(NC(=S)N/N=C/c2ccc(Oc3ccccc3)cc2)cc1)N1CCOCC1	i	i	i	i	i	i
Cc1ccc(Cn2c(SCc3ccc(C(=O)NC4CCCC4)cc3)nc3ccncc32)cc1	nt	i	-74	i	?	?
COc1cccc(N2CCN(c3ncnc4onc(-c5ccc(Cl)cc5)c34)CC2)c1	nt	?	i	nt	i	i
NC(=S)n1[nH]c(-c2ccc([N+](=O)[O-])cc2)c(N=Nc2cccc([N+](=O)[O-])c2)c1=O	10µM	?	-72	?	i	i
COc1ccc(-c2csc(Nc3cccnc3)n2)cc1	10µM	i	i	i	i	?
CCC(c1nnnn1Cc1ccccc1)N(Cc1ccccc1)Cc1cc2cc(C)ccc2[nH]c1=O (configuration not stated)	nt	nt	nt	nt	i	i
CCc1ccc(NC(=O)C2CCN(S(=O)(=O)c3c(C)noc3/C=C/c3ccco3)CC2)cc1	nt	i	?	i	i	i
CC(=O)Nc1cccc(-c2ccnc3c2CC(C(=O)NCCc2ccccc2)O3)c1 (configuration not stated)	nt	nt	-86	nt	i	i
O=C(Nc1ccc(F)cc1F)c1cncc(Br)c1	i	i	?	?	i	i
CCCCCn1cc2c(c1-c1ccccc1Br)c(=O)n(C)c(=O)n2C	nt	i	i	i	i	i
O=S(=O)(c1ccc(Cl)cc1)N1CCC(O)(CN2CCN(Cc3ccccc3)CC2)CC1	13µM	i	i	?	?	?
Cc1ccc(-n2nc(C)c(NC(=O)CCl)c2C)cc1	?	10µM	-101	?	?	?
CCOC(=O)c1c(NC(=O)CN2CCN(S(=O)(=O)c3cc(Cl)ccc3Cl)CC2)sc(C(=O)N(C)C)c1C	11µM	nt	-90	nt	nt	nt
SMILES	HCV inh	LASV entry inh	HCMV inh	Marburg entry inh	VACV Venus inh	VACV mCherry inh
Cc1nc(N2CCN(Cc3ccccc3)CC2)nc2c1C(=O)CC(C)C2 (configuration not stated)	i	?	i	i	nt	nt
CCCCOc1ccc(/C=C/C(=O)NC2=Nc3ccccc3NC(C)=C2C(=O)OCC)cc1OC	?	i	i	6.3µM	i	i
C=C(C)CNC(=O)c1ccc2nc(Cc3ccc(OC)cc3)oc2c1	i	6.3µM	i	i	i	i
Cc1ccc(OCC(=O)N/N=C\c2c(C)n(C)c3ccccc23)c([N+](=O)[O-])c1	16µM	i	nt	10µM	nt	nt
O=C(C[n+]1cccc2ccccc21)c1ccc([N+](=O)[O-])cc1	11µM	?	i	?	i	i
CCN(CC)c1ccc([N+](=O)[O-])cc1/C=N/NC(=O)CC#N	i	i	i	i	i	i
COc1ccc(-c2onc(C)c2C)cc1S(=O)(=O)N(C)Cc1ccccc1	nt	i	?	nt	i	i
CC(C)N1CCC2(CC1)N=C(c1ccc3c(c1)OCO3)CC(c1cc(Cl)ccc1O)N2 (configuration not stated)	?	?	-81	i	i	nt
CCOCCn1c(SCc2ccccc2)nc2c1c(=O)[nH]c(=O)n2C	i	nt	i	nt	i	i
COc1ccc(C(=O)C[n+]2cccc3cc(OC)ccc32)cc1	?	i	-66	i	i	i
Cc1cccn2c(=O)c3cc(C(=O)NCC4CCCO4)c(=N)n(CC4CCCO4)c3nc12 (configuration not stated)	i	i	-70	?	i	i
O=[N+]([O-])c1ccc(/C=C/c2ccc3cccc([N+](=O)[O-])c3n2)cc1	i	i	?	?	i	i
Cc1ccc([N+](=O)[O-])cc1-c1ccc(/C=C(\C#N)c2[nH]nc(N)c2C#N)o1	?	?	?	?	?	10µM
CCOC(=O)N1CCN(S(=O)(=O)c2ccc(C)cc2)C1c1ccc(OC)cc1 (configuration not stated)	i	23µM	i	?	nt	nt
COc1ccc(/C=N/NC(=O)c2sccc2C)c2ccccc12	i	nt	-62	nt	nt	nt
N#Cc1ccc(-c2csc(NC(=O)/C=C/c3cccs3)n2)cc1	i	i	?	?	i	i
CCCC(=O)NC(c1ccccc1)c1ccc2cccnc2c1O (configuration not stated)	2.8µM	?	-102	?	?	?
Cc1nc2ccc(C(=O)N3CCc4c(cnc(C)c4CNC(=O)/C=C/c4cccs4)C3)cc2nc1C	nt	nt	nt	nt	i	i
CC(=O)c1c(C(C)=O)c(C)n(-c2nc(-c3ccc(Br)cc3)c(C)s2)c1C	?	16µM	?	?	nt	nt
COc1ccc(CCNC(=O)CCn2c(=O)c3ccccc3n(Cc3cc(C)ccc3C)c2=O)cc1OC	nt	i	i	i	i	i
CCc1c(C)c2cc3c(c(C)c2oc1=O)OCN(CCc1ccccc1F)C3	nt	?	i	i	i	i
O=Cc1ccc(I)cc1	nt	nt	nt	nt	i	i
CC(=O)c1sc(NC(=O)C=C(C)C)nc1C	i	i	-69	i	nt	nt
CCC(=O)N1CCc2cc(CNS(=O)(=O)c3ccc(Cl)s3)ccc21	nt	i	i	nt	i	i
CSc1ncccc1C(=O)N1CCCC(C(=O)c2ccc3ccccc3c2)C1 (configuration not stated)	?	11µM	i	?	i	i
O=C(C[n+]1cc(-c2ccccc2)n2c1CCC2)Nc1nc(-c2ccc(F)cc2)cs1	0.71µM	i	i	?	i	i
CO/N=C\CC(=O)Nc1ccc(Oc2ccccc2)cc1	i	?	-70	?	i	?

Screens: PubChem, National Center for Advancing Translational Sciences (NCATS)
